This is a sample that favours compounds with a hit; in the whole collection about 1.6% have one here.
BJeLR viability – BJeLR cell viability loss; inhibition, % (test concentration not listed); BJeLR (HRASV12) viability, CellTiter-Glo ATP luminescence, 48 h; 0.17% of 300,000 active; in the data active = inhibition above about 50%; inconclusive = no clear call, values can overlap the other calls
PfHsp40 rescue – compounds rescuing yeast from Plasmodium falciparum HSP40 toxicity; S. cerevisiae expressing PfHsp40, growth rescue, ATP luminescence; growth rescue, % at 12.5 µM; 0.68% of 340,000 active; in the data active = growth rescue above about 28%, passing the limit was not always enough; inconclusive = no clear call, values can overlap the other calls;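 also: yeast W303a lacking pdr1 and pdr3 grown in galactose medium; growth measured after three days at 30 °C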
CCHF vOTU inh – blocks the CCHF virus ovarian tumor domain protease; CCHFV vOTU protease, Pep-AMC fluorescence; inhibition, % at 11.5 µM; 0.55% of 370,000 active; in the data active = inhibition above about 30%; also: 0% = vehicle wells with enzyme and 100% = no enzyme wells
Sa ugtP lethal – kills S. aureus RN4220 lacking UgtP | S. aureus RN4220 ugtP deletion, OD600 growth, 16 h | AID 1259309 | growth inhibition, % (test concentration not listed) | 0.54% of 330,000 active; in the data active = growth inhibition above about 68%;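 also: plate controls were untreated wells for no effect and antibiotic for full effect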
Sa RN4220 lethal – kills Staphylococcus aureus RN4220. AID 1259311. inhibition, % (no concentration beside the values). S. aureus RN4220 growth, OD600, 16 h. 0.33% of 330,000 active; in the data active = inhibition above about 85%;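 also: plate controls were untreated cells for no effect and reference antibiotic for full effect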
* marks the source's active call; other numbers are inactive results; ? = inconclusive; / = no result shown.

SMILES	BJeLR viability	PfHsp40 rescue	CCHF vOTU inh	Sa ugtP lethal	Sa RN4220 lethal
Cc1cc(C)c(NC(=O)c2cn3c4c(c(N5CCN(C)CC5)c(F)cc4c2=O)OCC3C)c(C)c1 (stereo not drawn)	4	3	-13	61	15
CCCC1CC(C)(c2csc(Nc3ccc(OCC)cc3)n2)OC1=O (stereo not drawn)	6	50*	17	-5	-6
NC(N)=N/N=C/c1ccc(N(c2ccccc2)c2ccccc2)cc1	7	105*	-54	/	/
CC(=NOCc1nc2ccccc2c(=O)n1N=Cc1cc(C)cc([N+](=O)[O-])c1O)c1ccccc1	/	/	/	3	2
NC(=NOC(=O)CCCN1C(=O)c2ccccc2C1=O)c1ccccn1	/	/	/	-4	3
CC(=O)Nc1ccc(-c2csc(N/N=C(/C)c3ccccc3)n2)cc1	12	90*	-13	/	/
Cc1ccc(-c2nc3ccccc3o2)cc1NC(=S)NC(=O)/C=C/c1ccco1	24	5	11	25	6
C(=N\N1CCOCC1)/c1ccsc1	6	94*	-9	/	/
CCCCN(C)S(=O)(=O)c1cc(Br)cc2c1N(C(=O)C1CC1)CC2	2	132*	/	-4	9
O=c1c2ccccc2nc(-c2ccccc2)n1-c1ccccc1O	3	0	-7	8	8
CCOC(=O)c1cnn(-c2ncnc3sc4c(c23)CCC4)c1N	1	-1	-15	3	18
O=C(CSc1nccn(-c2cccc(F)c2)c1=O)Nc1ccc(Cl)cc1F	7	173*	-8	8	0
COc1ccc(NS(=O)(=O)c2cccc(C(=O)NN=C(C)c3ccc(-n4ccnc4)cc3)c2)cc1	/	/	/	0	2
CCn1nc(-c2ccccc2)nc2c(=O)n(C)c(=O)nc1-2	0	11	/	100*	95*
COc1ccc2cnn(CCOc3cc(C)ccc3C(C)C)c(=O)c2c1OC	-8	320*	-7	35	10
COC(=O)C1CN(C#N)N(c2ccc(Cl)cc2)C12c1ccccc1-c1ccccc12 (stereo not drawn)	84*	4	/	96*	90*
COc1ccc2[nH]cc(CCNC(=O)c3ccco3)c2c1	/	1	-9	4	3
COc1ccc(N2C(=O)C(Cl)=C(Nc3ccccc3O)C2=O)cc1	-8	82*	9	-6	-15
CC(=N/O)/C(=N\O)c1ccc(C)o1	9	242*	17	/	/
Cc1ccc(C(NC(=O)C(C)C)c2cc([N+](=O)[O-])c3cccnc3c2O)cc1 (stereo not drawn)	-9	-1	16	95*	92*
N#Cc1c(N=Cc2ccco2)sc2c1CCC2	/	/	/	-4	7
CN1CCc2c(sc3c2c(=O)n(-c2ccccc2)c2nnc(SCc4ccc(F)cc4)n32)C1	/	-2	-3	18	7
Cc1ccccc1C(=O)NC(=S)Nc1ccccc1N1CCCC1	0	8	29	85*	0
CCn1c(=O)c(C(=O)NNC(=O)c2ccccc2)c(O)c2ccccc21	-7	168*	-2	-6	11
O=C([O-])c1ccccc1-[n+]1c(-c2ccccc2)cc(-c2ccccc2)cc1-c1ccccc1	2	1	0	98*	98*
SMILES	BJeLR viability	PfHsp40 rescue	CCHF vOTU inh	Sa ugtP lethal	Sa RN4220 lethal
O=C(CCl)N=c1sccn1Cc1ccccc1Cl	110*	0	-11	7	2
CC(C)N1CC2(CC(c3ccccc3C(F)(F)F)=NO2)CN1C(=O)c1ccc(C(C)(C)C)cc1 (stereo not drawn)	/	/	17	/	/
O=C1NC(=S)S/C1=C\C=C\c1ccc([N+](=O)[O-])o1	/	0	29	100*	100*
COc1ccccc1/C=C/C=NNC(=O)c1ccncc1	/	/	/	2	0
CC(CC(=O)Nc1ccccn1)=NNC(=O)c1ccc2ccccc2c1	/	/	/	-13	0
CC1CCc2c(C(=O)NCc3ccccn3)csc2C1 (stereo not drawn)	-3	-1	-11	5	1
CC(=NNC(=O)c1ccc(NS(=O)(=O)c2cccs2)cc1)c1ccncc1	/	/	/	4	7
CCOC(=O)c1c(SC)[nH]c2c(Cl)cccc2c1=O	4	93*	-5	3	6
CCCOC(=O)c1ccc(-[n+]2c(-c3ccccc3)cc(-c3ccccc3)cc2-c2ccccc2)cc1	11	2	6	100*	101*
CCOC(=O)NN=Cc1c(F)c(F)c(F)c(F)c1F	/	/	/	1	3
CC1(C(=O)NCc2ccc(Cl)cc2)CCN1C(=O)Cc1cccc2ccccc12 (stereo not drawn)	/	/	10	/	/
CCCCCCCCCCOC(=O)Cn1c(COc2ccccc2OC)[n+](C)c2ccccc21	-17	316*	25	/	/
CC[n+]1c(/C=C2\Sc3ccccc3N2C)ccc2cccc(C)c21	35	-1	21	101*	100*
O=C(O)COc1ccc(C=NNC(=O)/C(=C/C=C/c2ccccc2)NC(=O)c2ccccc2)cc1	/	/	/	4	-1
O=C1N=c2ccccc2=C1c1c(O)n(-c2cccc(F)c2)[nH]c1=O	8	0	-4	4	5
CCC1(C)Cc2ccccc2-c2nc(-c3ccccc3)oc(=O)c21 (stereo not drawn)	6	1	-6	85*	-1
C=CCN1C(=O)C(=CC=C2N(C)c3ccccc3C2(C)C)SC1=S	/	/	/	-4	8
COc1ccccc1/C=C/C=N/NC(=O)c1ccccn1	-2	0	25	/	/
Cc1nc(CNS(=O)(=O)c2ccc3ccccc3c2)cs1	13	1	5	1	4
COc1ccc(F)cc1C1=CC(=O)CC(c2ccc3c(c2)OCO3)C1 (stereo not drawn)	/	/	/	5	2
Cc1ccc(C=NNC(=O)c2nnn(-c3nonc3N)c2CSc2ccccc2)cc1	/	/	/	6	4
COc1ccccc1C1CC(=O)Oc2cc(C)c(Br)c(C)c21 (stereo not drawn)	/	-2	9	86*	-3
CCOc1ccc(C(=O)c2cc([N+](=O)[O-])ccc2N2CCOCC2)cc1	53*	1	0	4	-1
Cc1ccc([C@H]2C(C(=O)O)=CC[C@@H](c3cccc(Cl)c3)N2S(=O)(=O)c2ccc(C)cc2)cc1	/	213*	7	13	18
Cc1ccc(C(=O)NN=Cc2ccc(N3CCOCC3)cc2)c(C)c1	/	/	/	7	1
CC1C(c2ccccc2)OC(c2ccccc2Br)N1C (stereo not drawn)	/	/	/	6	14
Cc1nnc(C)n1N=Cc1ccccn1	/	/	/	11	3
O=C(NCc1cccs1)C(=O)c1cn(CC(=O)N2CCOCC2)c2ccccc12	10	0	-12	2	1
CC[C@@H](C(=O)[C@@H](C)[C@@H](O)[C@H](C)[C@@H]1O[C@@H]([C@@H](CC)C(=O)O)CC[C@@H]1C)[C@H]1O[C@]2(C=C[C@@H](O)[C@]3(CC[C@@](C)([C@H]4CC[C@](O)(CC)[C@H](C)O4)O3)O2)[C@H](C)C[C@@H]1C	/	220*	7	/	/
O=C(Cc1ccccc1Cl)Nc1ccc(S(=O)(=O)Nc2nccs2)cc1	-3	1	1	-4	10

Source: PubChem BioAssay
